Source: PubChem BioAssay (NCI)
This is part of a sample that, as a whole, favours compounds with a hit. Of some 83,000 tested, about 20% had one in any assay.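 Each cell line was grown in a 96-well plate and treated with one concentration of compound for 48 hours. Values below 10 were considered active.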 A number with no mark means an inactive call. The source made the active and inactive calls.

Columns and labels:
Assay in all cases: NCI-60 one-dose screen, 48 h (100 = growth as untreated, 0 = no growth, -100 = all killed)
Settings in all cases: 10 µM unless noted
[1] = tested on: HCT-15 colon
[2] = tested on: HT29 colon
[3] = tested on: SNB-75 CNS
[4] = tested on: SNB-19 CNS
[5] = tested on: U251 CNS
[6] = tested on: PC-3 prostate
[7] = tested on: SK-MEL-5 melanoma
[8] = tested on: UACC-62 melanoma
[9] = tested on: LOX IMVI melanoma
[10] = tested on: SK-MEL-28 melanoma
[11] = tested on: SK-MEL-2 melanoma
[12] = tested on: EKVX NSCLC
[13] = tested on: SN12C renal
[14] = tested on: UO-31 renal
[15] = tested on: TK-10 renal
[16] = tested on: ACHN renal
[17] = tested on: CAKI-1 renal
[18] = tested on: A498 renal
[19] = tested on: CCRF-CEM leukemia

| Compound | growth [1] | growth [2] | growth [3] | growth [4] [%] | growth [5] | growth [6] | growth [7] | growth [8] | growth [9] | growth [10] | growth [11] | growth [12] | growth [13] | growth [14] | growth [15] | growth [16] [%] | growth [17] | growth [18] | growth [19] |
| --- | --- | --- | --- | --- | --- | --- | --- | --- | --- | --- | --- | --- | --- | --- | --- | --- | --- | --- | --- |
| COc1cc(Cc2cc(OC)c(O)c(OC)c2)cc(OC)c1O | 60.9% | 110% | 82.2% | 102 | 102% | 80.2% | 101% | 94.9% | 80.7% | 82.4% | 76.6% | 110% | 97.7% | 120% | 107% | 106 | 73.9% | 88.6% | 59.9% |
| COC(=O)c1ccc2cc(OC)c(OC)cc2c1 | 100% | 90.7% | 97.8% | 99.5 | 95.7% | 92.1% | 108% | 104% | 109% | 102% | 134% | 84.8% | 104% | 100% | 103% | 106 | 91.6% | 75.4% | 91% |
| Cc1nn(-c2ccc([N+](=O)[O-])cc2)c2ncnc(N/N=C/c3ccccc3O)c12 | 26.2% | 30.1% | 37.9% | 18 | 11.4% | 27% | -42% (active) | -11.3% (active) | 6.25% (active) | 22% | 31.6% | -0.848% (active) | 6.16% (active) | -11.5% (active) | 35.5% | 12 | 3.95% (active) | 65.6% | -12.4% (active) |
| Cc1nc2sc(C(=O)Nc3cccc4ccccc34)c(N)c2cc1C(=O)c1ccccc1 | 14% | 14.7% | 11.9% | 26.9 | 22.8% | 21.3% | 25% | 33.4% | 41.8% | 59.8% | 46.6% | 46% | 36.6% | 43.5% | 66.1% | 41.6 | 36.5% | -10.9% (active) | 12% |
| CN(C)C1CN(C(=O)c2cc(-c3ccc4ncnc(N5CCc6cc(F)c(Cl)cc65)c4c3)cnc2N)C1 | 7.17% (active) | 14.8% | -27% (active) | 23.5 | 25% | 7.13% (active) | -20.8% (active) | -19.7% (active) | 7.5% (active) | 8.13% (active) | -11.5% (active) | 10.1% | 11.1% | 7.34% (active) | 5.66% (active) | 10.8 | 0.593% (active) | -78.2% (active) | 15.7% |
| CCCCNC(=O)c1ccc2c(c1)nc(-c1ccccc1)n2C1CCCCC1 | 72.5% | 50.3% | 114% | 110 | 99% | 90.9% | 93.7% | 87.3% | 92.6% | 106% | 101% | 88.4% | 102% | 79.1% | 130% | 102 | 109% | 101% | 86.5% |
| COc1cc(N2C(=O)[C@H](Cl)C2c2ccc(SC)cc2)cc(OC)c1OC (some centres not stated) | 4.62% (active) | 1.22% (active) | 73.9% | 30.5 | 7.72% (active) | 22.1% | -34.3% (active) | 29.5% | 20.3% | 65.7% | 44.6% | 28.6% | 31.8% | 40.6% | 49.1% | 30.3 | 24.3% | -7.35% (active) | 11.4% |
| COc1ccc2c(c1)CC[C@@H]1[C@@H]2CC[C@]2(C)c3c(cc(C#N)c4c3sc3ccccc34)C[C@@H]12 | 104% | 100% | 86% | 104 | 104% | 85.5% | 95.9% | 99.5% | 96.8% | 110% | 109% | 103% | 104% | 85% | 107% | 105 | 103% | 109% | 82.3% |
